Source: PubChem BioAssay (NCATS)
Records with an inconclusive call do not appear. Activity calls are given as the source filed them. Calls follow the shape of the dose curve; as a rule, active = well fitted cell-killing curve with a large enough effect; inconclusive = small, poorly fitted or top-dose-only effect; inactive = flat fitted curve, though single readings scatter.

test: Cell Viability - LYMP2-015 (AID 971); conditions: LYMP2-015 lymphoblastoid cell viability; series mostly up to 92.2 µM; activity change, negative = lower viability: at the top concentration;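 also: cells exposed to compound for 24 h; nearly all actives have a fitted effect of over 55% in size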;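 as to activity change, negative = lower viability: 0% = DMSO only and full effect = 92 µM tetraoctylammonium bromide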
Source text: NIH Chemical Genomics Center [NCGC]
NIH Molecular Libraries Screening Centers Network [MLSCN]
National Institutes of Environmental Health Sciences [NIEHS]
National Toxicology Program [NTP]
We have developed a 1536-well cell-based assay for quantitative high throughput screening (qHTS) against a number of cell lines to determine in vitro cytotoxicity of small molecules. This particular assay uses a human lymphoblastoid cell line (LYMP2-015) purchased from Coriell Institute for Medical Research.
NCGC Assay Protocol Summary:
The CellTiter-Glo luminescent cell viability assay (Promega) is a homogeneous method to measure the number of viable cells in culture. The end point readout of this assay is based on quantitation of intracellular ATP, an indicator of metabolic activity, using the luciferase reaction. Luciferase catalyzes the oxidation of beetle Luciferin to oxyluciferin and light in the presence of ATP. The luminescent signal is proportional to amount of ATP present.
Using the CellTiter-Glo luminescent cell viability assay, the amount of cellular ATP was measured in the lymphoblastoid cell line with complete culture medium following compound treatment for 24 hours. The assay was performed in opaque white Kalypsys 1536-well plates. In the screen, tetraoctylammonium bromide was used as positive control. Library compounds were measured for their ability to cause acute toxicity in the cell line, as reflected by a decrease in intracellular ATP levels, in a concentration-dependent manner. […] AC50 values were determined from concentration-response data modeled with the standard Hill equation.
qHTS protocol for CellTiter Glo lymphoblastoid cellular assay
[Step] [Parameter] [Value] [Description]
1. Reagent; 5 uL; 2500 lymphoblastoid cells/well
2. Time; 5 hr; 37 C incubation
4. Controls; 23 nL; Tetraoctylammonium bromide 6.4pM to 92 uM
5. Time; 24 hr; 37 C incubation
6. Reagent; 5 uL; CellTiter Glo reagent
7. Time; 30 min; Room Temperature
8. Detection; Luminescence; Viewlux plate reader
Keywords: cell viability, cytotoxicity, lymphoblastoid cell line, luminescence, NTPHTS, NTPHTS_NCGC, NIEHS, DSSTox, MLSMR, MLSCN, NIH Roadmap, qHTS, NCGC
Potency is read from the fitted curve at half-maximal effect.

Row | Compound | Potency | activity change, negative = lower viability
1 | CC(C)(c1ccc(O)cc1)c1ccc(O)cc1 | inactive | –
2 | Nc1cccc2c(N)cccc12 | – | -16.2% (inactive)
3 | O=C(c1ccccc1)c1ccccc1 | – | 7.38% (inactive)
4 | O=C(Oc1ccccc1)c1ccccc1O | – | -10.4% (inactive)
5 | CC(C)C(C)(C)C(C)(C)C(C)(C)S | – | 6.81% (inactive)
6 | OCc1c[nH]c2ccccc12 | – | -0.347% (inactive)
7 | Brc1ccccc1-c1ccccc1 | – | -0.727% (inactive)
8 | C1=CC2C3C=CC(C3)C2C1 (stereo unspecified) | – | 0.102% (inactive)
9 | COc1cc(C=O)ccc1O | – | 4.47% (inactive)
10 | c1ccc2occc2c1 | – | -20% (inactive)
11 | Oc1ccccc1 | – | -1.61% (inactive)
12 | CC(C)(C)c1ccc(O)c(O)c1 | 31.6 µM (active) | –
13 | Cc1ccc(O)cc1 | – | -3.2% (inactive)
14 | Nc1c2ccccc2nc2ccccc12 | 10 µM (active) | –
15 | Nc1ccc(O)cc1 | 31.6 µM (active) | –
16 | CCCCCCCCCCCCCCCC[n+]1ccccc1 | 15.8 µM (active) | –
17 | Cc1cc(C(C)(C)C)c(O)c(C(C)(C)C)c1 | – | -15.9% (inactive)
18 | CCCCC(CC)COC(=O)c1ccccc1C(=O)O (stereo unspecified) | – | -6.61% (inactive)
19 | O=C(NO)c1ccccc1 | – | -4.4% (inactive)
20 | CCCC(=O)c1cc(O)c(O)cc1O | – | -20.1% (inactive)
21 | CC(=O)OC/C=C(C)/C=C/C=C(C)/C=C/C1=C(C)CCCC1(C)C | 50.1 µM (active) | –
